Screening results deposited in PubChem by National Center for Advancing Translational Sciences (NCATS).
Shown are actives, neighbours in structure and some others; about 11% of the full set was active somewhere.
AmpC inh no detg: qHTS Inhibitors of AmpC Beta-Lactamase (assay without detergent). P00811. 0.52% of 330,000 active. Potency, µM (series often up to 57.1 µM), actives largely listed as inhibitors. AmpC nitrocefin hydrolysis, absorbance 480 nm, 0.0001% Triton; also: nearly all actives have a fitted effect of over 20% in size
Target sequence (P00811 whole entry, looked up): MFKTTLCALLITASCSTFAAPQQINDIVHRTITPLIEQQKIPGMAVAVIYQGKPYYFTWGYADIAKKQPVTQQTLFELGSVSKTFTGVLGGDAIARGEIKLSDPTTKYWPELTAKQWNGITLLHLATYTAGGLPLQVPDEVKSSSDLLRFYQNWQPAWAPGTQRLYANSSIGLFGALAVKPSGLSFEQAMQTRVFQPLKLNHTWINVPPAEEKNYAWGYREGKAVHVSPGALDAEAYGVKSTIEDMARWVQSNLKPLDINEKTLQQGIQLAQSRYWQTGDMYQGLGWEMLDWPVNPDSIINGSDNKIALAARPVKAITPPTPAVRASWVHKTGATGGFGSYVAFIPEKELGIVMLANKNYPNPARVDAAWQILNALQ
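20 mM phosphate pH 7.0 + 0.01% (detergent screen) or 0.0001% Triton X-100; 5.3 nM AmpC reagent; cpd preinc 15 min RT; nitrocefin (800 uM stock) to start; A480 q20 s × 4 min; Activity was normalised to no-enzyme and no-compound control wells.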
HCV inhibitor: qHTS Assay for Inhibitors of Hepatitis C Virus (HCV). Huh7.5.1 HCVcc-Cre infection, luciferase reporter, 44 h. Potency, µM (series often up to 41.8 µM), actives largely listed as inhibitors. AID 651820, 2012. 3.4% of 340,000 active
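Seed cells (1,000/well) for 4 h; treat with compound and infect with HCVcc-Cre, moi about 0.5. Incubate 44 h, then detect luciferase activity.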
Pf growth 48h: Primary qHTS for delayed death inhibitors of the malarial parasite plastid, 48 hour incubation; 5.9% of 310,000 active; Potency, µM (series often up to 28.7 µM), usual class: inhibitors; AID 504832, 2011; P. falciparum luciferase growth in erythrocytes, 48 h
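Luciferase-expressing parasites in RBCs, 2% Hct / 0.1% parasitemia final; RPMI 1640 + 0.5% Albumax; 37 C, 5% CO2, one generation; luminescence read-out, lower signal = inhibition.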
AMA1-RON2 inh: qHTS for Inhibitors of AMA1-RON; Towards Development of Antimalarial Drug Lead: Primary Screen. Plasmodium falciparum AMA1 (3D7) - RON2 peptide interaction. AlphaScreen AMA1-biotinylated RON2 peptide binding. Potency, µM (doses to about 58.2 µM), most hits filed as inhibitors. 0.2% of 360,000 active. AID 720542, 2013; also: nearly all actives have a fitted effect of over 45% in size
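AMA1 (3D7) with his tag at 25 nM final met compounds first, then biotinylated RON2 peptide at 25 nM; detection used donor plus acceptor beads, 10 µg/mL apiece, read by AlphaScreen after 30 min at room temperature.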
Pf growth 96h: Primary qHTS for delayed death inhibitors of the malarial parasite plastid, 96 hour incubation; P. falciparum luciferase reporter growth, 96 h; 6.9% of 320,000 active; AID 504834, 2011; Potency, µM (top dose mostly 28.7 µM), most hits filed as inhibitors
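Readout is luminescence from an integrated firefly luciferase in P. falciparum. Red cells, 2% hematocrit and 0.05% parasitemia final, were cultured with compound through two parasite generations (96 hours) at 37 C, 5% CO2.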
AmpC detergent: qHTS Inhibitors of AmpC Beta-Lactamase (assay with detergent). AmpC hydrolysis of nitrocefin, absorbance 480 nm, 0.01% Triton. Potency, µM (top dose mostly 114 µM), most hits filed as inhibitors. 0.041% of 370,000 active. AID 485294, 2010; also: nearly all actives have a fitted effect of over 25% in size
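AmpC (5.3 nM in the dispensed reagent) in 20 mM phosphate pH 7.0 with 0.01% (detergent screen) or 0.0001% Triton X-100 was preincubated with compounds for 15 min at room temperature. Nitrocefin was then added from an 800 uM solution, and hydrolysis was followed at 480 nm.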
Each line names hits and unclear results; the compound was inactive in the other large screens. Calls follow the shape of the dose curve; as a rule, active = well fitted curve in the direction sought with a large enough effect; inconclusive = small, poorly fitted or top-dose-only effect, or another doubt; inactive = no such curve, though single readings can be large; an effect the other way counts as inactive or inconclusive.

COc1ccc(N(CC(=O)N2CCN(c3cccc(OC)c3)CC2)S(=O)(=O)c2c(C)noc2C)cc1	none (no result: AmpC inh no detg, HCV inhibitor, Pf growth 48h, AMA1-RON2 inh, Pf growth 96h)
COc1ccc(/C=C2\SC(=O)N(CC(=O)NNC(=O)c3ccccc3O)C2=O)cc1	AmpC inh no detg 11µM, Pf growth 96h 3.3µM
COc1ccc(C2c3c(oc4c(C)cc(C)cc4c3=O)C(=O)N2Cc2cccnc2)cc1OC (stereo not drawn)	Pf growth 96h 9.3µM (no result: AMA1-RON2 inh)
COc1cccc(Oc2cn[nH]c2-c2ccc(O)cc2O)c1	HCV inhibitor inconclusive, Pf growth 48h 5.22µM
N#Cc1ccc(Oc2nc(C#N)cc(-c3ccccc3)n2)cc1	Pf growth 96h inconclusive
CN1CCN(c2ccccc2NC(=O)c2ccc([N+](=O)[O-])o2)CC1	HCV inhibitor inconclusive, Pf growth 48h inconclusive
COc1ccc(NC(=O)Cn2c(SCc3ccc(F)cc3)nc3cccnc32)c(OC)c1	none (no result: AmpC inh no detg, HCV inhibitor, Pf growth 48h, AMA1-RON2 inh, Pf growth 96h)
COc1ccc(N2C(=O)C(CC(=O)Nc3ccc(F)cc3)N(CCC3=CCCCC3)C2=O)cc1 (stereo not drawn)	none (no result: AmpC inh no detg, HCV inhibitor, Pf growth 48h, AMA1-RON2 inh, Pf growth 96h)
COc1cc(OC)cc(C(=O)Nc2nc3ccc(S(C)(=O)=O)cc3s2)c1	none
CC[n+]1c(/C=C/Nc2ccccc2)oc2ccccc21	Pf growth 48h inconclusive, Pf growth 96h inconclusive
Cc1ccc(Cl)cc1NC(=O)CCCn1c(=O)c2cccn2c2ccccc21	none (no result: AmpC inh no detg, HCV inhibitor, Pf growth 48h, AMA1-RON2 inh, Pf growth 96h)
Cc1cc(C)cc(NC(=O)C2CCCN2S(=O)(=O)c2cccc3nsnc23)c1 (stereo not drawn)	none (no result: AmpC inh no detg, HCV inhibitor, Pf growth 48h, AMA1-RON2 inh, Pf growth 96h)
CCCSc1nnc(NC(=O)c2cc(=O)c3ccccc3o2)s1	none (no result: AmpC inh no detg, HCV inhibitor, Pf growth 48h, AMA1-RON2 inh, Pf growth 96h)
Cc1ccc(S(=O)(=O)Nc2nc3ccc(S(C)(=O)=O)cc3s2)cc1	Pf growth 96h 12µM, AmpC detergent inconclusive
Cc1ccc(NC(=O)CN2C(=O)COc3ccc(S(=O)(=O)NC4CCCC4)cc32)cc1Cl	none (no result: AmpC inh no detg, HCV inhibitor, Pf growth 48h, AMA1-RON2 inh, Pf growth 96h)
O=C(O)[C@H]1CCCN1C(=O)c1ccccc1N1C(=O)[C@@H]2Cc3c([nH]c4ccccc34)C(c3cccc(Cl)c3)N2C1=O (stereo partly drawn)	Pf growth 48h inconclusive, Pf growth 96h inconclusive
Cc1sc2ncnc(SCc3ccco3)c2c1C	Pf growth 48h inconclusive, AmpC detergent inconclusive
CCOC(=O)Cc1ccc(NC(=O)Nc2nnc(N3CCCCC3C)s2)cc1 (stereo not drawn)	none (no result: AmpC inh no detg, HCV inhibitor, Pf growth 48h, AMA1-RON2 inh, Pf growth 96h)
O=C(NC1CCCCC1)c1cccc(S(=O)(=O)N2CCCCC2)c1	Pf growth 96h 4.15µM, AmpC detergent inconclusive
COc1cccc(C2c3[nH]c4ccccc4c3C[C@H]3C(=O)N(c4ccccc4C(=O)N4CCC[C@H]4C(=O)O)C(=O)N23)c1 (stereo partly drawn)	HCV inhibitor 2.2µM, Pf growth 48h inconclusive, Pf growth 96h inconclusive
CCC(=O)N(CCC(c1ccc(C)cc1)c1ccco1)Cc1ccco1 (stereo not drawn)	HCV inhibitor 11µM, Pf growth 48h 2.3µM, Pf growth 96h inconclusive
Cc1ccc(NC(=O)c2ccc([N+](=O)[O-])o2)c(C)c1	HCV inhibitor 14.1µM, Pf growth 48h inconclusive
Cc1ccc(NC(=O)CN(C)S(=O)(=O)c2cnc[nH]2)cc1	none (no result: AmpC inh no detg, HCV inhibitor, Pf growth 48h, AMA1-RON2 inh, Pf growth 96h)
COc1ccc(C(=O)COc2nc(C)cc(C)c2C#N)cc1	HCV inhibitor inconclusive, Pf growth 48h inconclusive, Pf growth 96h inconclusive, AmpC detergent inconclusive
Clc1ccc(-c2ccnc(-n3cccc3)n2)s1	AmpC detergent inconclusive
N#Cc1ccc(NC(=O)C2Cc3ccccc3CN2S(=O)(=O)c2ccc(F)cc2)cc1 (stereo not drawn)	none (no result: AmpC inh no detg, HCV inhibitor, Pf growth 48h, AMA1-RON2 inh, Pf growth 96h)
CCc1cccc(C)c1NS(=O)(=O)c1c(C(=O)N2CCC(C)CC2)c(C)n(C)c1C	none (no result: AmpC inh no detg, HCV inhibitor, Pf growth 48h, AMA1-RON2 inh, Pf growth 96h)
CC(C)=CCCC1(C)C=Cc2c(c(C)cc3c2[nH]c2cc(O)ccc23)O1 (stereo not drawn)	Pf growth 48h 10µM
CC(C)c1ccc(/C=N/NC(=O)c2nnn(-c3nonc3N)c2CSC2=NCCS2)cc1	AmpC inh no detg inconclusive, HCV inhibitor 11µM, Pf growth 48h inconclusive, Pf growth 96h inconclusive
O=c1oc2ccccc2cc1-c1cn2cc(Cc3ccc(Br)cc3)sc2n1	none (no result: AmpC inh no detg, HCV inhibitor, Pf growth 48h, AMA1-RON2 inh, Pf growth 96h)
Cc1cccc(NC(=O)Nc2ccc([N+](=O)[O-])cc2)n1	none
CC(C(=O)Nc1ccccc1Br)c1ccc([N+](=O)[O-])cc1 (stereo not drawn)	HCV inhibitor inconclusive, Pf growth 48h 13.1µM, Pf growth 96h 4.15µM
CN(C)CCNCc1ccc(OC2CCCC2)cc1	Pf growth 96h 9.3µM (no result: HCV inhibitor, Pf growth 48h)
CCNC(=O)c1ccc(CSc2ccc(Cl)cc2)cc1	HCV inhibitor inconclusive, Pf growth 48h 4.7µM, Pf growth 96h inconclusive, AmpC detergent inconclusive
CCO[C@H]1OC(C(=O)N2CCCCCCC2)=C[C@@H](c2csc3ccccc23)[C@@H]1CCCO	Pf growth 96h inconclusive
CCc1nc(OCC(=O)c2ccccc2)c(C#N)c2c1COC(C)(C)C2	HCV inhibitor inconclusive, Pf growth 96h 12µM (no result: Pf growth 48h)
Nc1nonc1/C(=N/O)N1CCN(CCO)CC1	none
Cc1ccc(NC(=S)NC(=O)c2ccc(Br)o2)c(C)c1	Pf growth 96h 13.1µM
O=[N+]([O-])c1ccc(/C=C/c2ccc3cccc([N+](=O)[O-])c3n2)cc1	AMA1-RON2 inh inconclusive
Cc1oc2c(cc(NS(=O)(=O)c3ccc(Cl)cc3)c3ccccc32)c1C(=O)OCc1ccccc1	none (no result: AmpC inh no detg, HCV inhibitor, Pf growth 48h, AMA1-RON2 inh, Pf growth 96h)
